Our source for the outcome and AC50 values is PubChem BioAssay (EPA / NIEHS).

A word on the AC50: it is the midpoint of the concentration-response curve, whichever way the signal moves.

Inconclusive results are not listed. Activity calls are given as the source filed them. How the source made its calls, unless noted: active means hit-call score of the fitted dose curve at least 0.9, where 1 is the maximum; inactive means score below 0.9.

Read-out in test [1]: Monokine induced gamma interferon (MIG), CXCL9 (gene 4283)
The test is described as follows: BSK_3C_MIG: BioMAP Diversity Plus: 3C Assay for Monokine induced gamma interferon (MIG) Biomarker Activity (AID 2283021). The conditions noted are these: primary human endothelial cells (HUVEC); actives raise or lower the signal. Summed up: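 Primary human umbilical vein endothelial cells in the 3C system were exposed to chemical for 24 h, after which MIG was quantified by ELISA. Activity was fitted bidirectionally against DMSO as negative control and baseline.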

Test [2] in a line: BSK_3C_SRB: Viability Assessment in the BioMAP Diversity Plus: 3C Assay (AID 2283023).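 Further: fitted both ways against DMSO so a hit may be signal rise or drop.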 The following applies: primary human endothelial cells (HUVEC). Put shortly: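 Primary human umbilical vein endothelial cells in the 3C system were read 24 h after compound dosing. Total protein was stained with 0.1% sulforhodamine B after 10% TCA fixation and read at 560 nm, with bidirectional fitting against DMSO as baseline.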

Read-out in test [3]: Matrix Metallopeptidase 1 (MMP1), MMP1 (gene 4312)
The test is described as follows: BSK_BE3C_MMP1: BioMAP Diversity Plus: BE3C Assay for Matrix Metallopeptidase 1 (MMP1) Biomarker Activity (AID 2283024). The conditions noted are these: primary human bronchial epithelial cells; actives raise or lower the signal. Put shortly:
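Primary human bronchial epithelial cells were dosed with test chemicals, and MMP1 levels were measured by ELISA 24 h later. Data were fitted bidirectionally against DMSO as the negative control and activity baseline.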

A short description of test [4]: BSK_3C_Vis: BioMAP Diversity Plus: 3C Assay for Morphology Visualization (AID 2283025).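 Further: fitted both ways so gain or loss versus DMSO counts.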 The conditions noted are these: primary human endothelial cells (HUVEC). Summed up: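 Human umbilical vein endothelial cells in the 3C system were imaged by light microscopy 24 h after chemical dosing to record cell morphology. Activity was fitted bidirectionally against DMSO as negative control and baseline; the endpoint serves as a background control.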

Read-out in test [5]: Pselectin, SELP (gene 6403)
The test is described as follows: BSK_4H_Pselectin: BioMAP Diversity Plus: 4H Assay for Pselectin Biomarker Activity (AID 2283026). The conditions noted are these: primary human endothelial cells (HUVEC); actives raise or lower the signal. Summed up: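 Primary human umbilical vein endothelial cells were exposed to test chemical for 24 h, then cell-surface P-selectin was quantified by ELISA. Activity was fitted bidirectionally against DMSO as negative control and baseline.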

Test [6] can be described thus: BSK_4H_SRB: Viability Assessment in the BioMAP Diversity Plus: 4H Assay (AID 2283027).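 Further: cells exposed to compound for 24 h before staining.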 The following applies: primary human endothelial cells (HUVEC). Summed up: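 Human umbilical vein endothelial cells were dosed with chemical and, after 24 h, fixed with 10% TCA, stained with 0.1% sulforhodamine B, and read at 560 nm to give total protein as a cytotoxicity measure. Bidirectional fitting relative to DMSO control.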

A short description of test [7]: BSK_BE3C_SRB: Viability Assessment in the BioMAP Diversity Plus: BE3C Assay (AID 2283028). The conditions noted are these: primary human bronchial epithelial cells. Summed up:
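Human primary bronchial epithelial cells were exposed to test chemicals for 24 h. Total protein in parallel cultures was then measured by staining with 0.1% sulforhodamine B after 10% TCA fixation, with absorbance read at 560 nm. Activity was fitted bidirectionally against DMSO.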

Read-out in test [8]: Thrombomodulin, THBD (gene 7056)
The test is described as follows: BSK_3C_Thrombomodulin: BioMAP Diversity Plus: 3C Assay for Thrombomodulin Biomarker Activity (AID 2283029). The following applies: primary human endothelial cells (HUVEC); actives raise or lower the signal. Put shortly: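 Primary human umbilical vein endothelial cells (3C system) were exposed to chemical for 24 h, then thrombomodulin levels were measured by ELISA. Activity was fitted bidirectionally against the DMSO negative control as baseline.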

Read-out in test [9]: Urokinase-type plasminogen activator receptor (uPAR), PLAUR (gene 5329)
The test is described as follows: BSK_4H_uPAR: BioMAP Diversity Plus: 4H Assay for Urokinase-type plasminogen activator receptor (uPAR) Biomarker Activity (AID 2283030). The conditions noted are these: primary human endothelial cells (HUVEC); actives raise or lower the signal. Put shortly:
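Primary human umbilical vein endothelial cells were exposed to chemical for 24 h before cell-surface uPAR was quantified by ELISA. Activity was fitted bidirectionally against the DMSO negative control baseline.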

Read-out in test [10]: Vascular endothelial growth factor receptor 2 (Homo sapiens) (UniProt P35968)
The test is described as follows: BSK_4H_VEGFRII: BioMAP Diversity Plus: 4H Assay for Vascular endothelial growth factor receptor 2 (VEGFR2) Biomarker Activity (AID 2283031). The conditions noted are these: primary human endothelial cells (HUVEC); actives raise or lower the signal. Summed up:
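Primary human umbilical vein endothelial cells in the BioMAP 4H system were dosed with test chemical, and 24 h later VEGFRII was measured by ELISA. Activity was fitted bidirectionally against DMSO as negative control and baseline.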

Read-out in test [11]: Human Leukocyte Antigen - DR isotype (HLADR), HLA-DRA (gene 3122)
The test is described as follows: BSK_BE3C_HLADR: BioMAP Diversity Plus: BE3C Assay for Human Leukocyte Antigen - DR isotype (HLADR) Biomarker Activity (AID 2283032). The conditions noted are these: primary human bronchial epithelial cells; actives raise or lower the signal. Summed up: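 Human primary bronchial epithelial cells in the BE3C system were exposed to chemicals for 24 h, after which HLA-DR levels were quantified by ELISA. Activity was fitted bidirectionally, gain or loss of signal, against DMSO as negative control and baseline.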

Read-out in test [12]: Vascular cell adhesion molecule 1 (VCAM1), VCAM1 (gene 7412)
Kind of test: BSK_4H_VCAM1: BioMAP Diversity Plus: 4H Assay for Vascular cell adhesion molecule 1 (VCAM1) Biomarker Activity (AID 2283033).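 On outcome: cell-surface VCAM-1 protein measured by ELISA.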 The following applies: primary human endothelial cells (HUVEC); actives raise or lower the signal. Put shortly: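 Primary human umbilical vein endothelial cells were exposed to chemicals for 24 h, after which VCAM-1 was quantified by ELISA. Responses were fitted bidirectionally against DMSO as negative control and activity baseline.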

Read-out in test [13]: Interferon-gamma inducible Protein 10 (IP10), CXCL10 (gene 3627)
The test is described as follows: BSK_BE3C_IP10: BioMAP Diversity Plus: BE3C Assay for Interferon-gamma inducible Protein 10 (IP10) Biomarker Activity (AID 2283034). The conditions noted are these: primary human bronchial epithelial cells; actives raise or lower the signal. Summed up:
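Human primary bronchial epithelial cells were exposed to chemicals for 24 hours, after which IP-10 levels were measured by ELISA. Data were fitted bidirectionally against DMSO, which served as the negative control and activity baseline.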

Read-out in test [14]: Plasminogen activator inhibitor-1 (PAI1), SERPINE1 (gene 5054)
The test is described as follows: BSK_BE3C_PAI1: BioMAP Diversity Plus: BE3C Assay for Plasminogen activator inhibitor-1 (PAI1) Biomarker Activity (AID 2283037). The conditions noted are these: primary human bronchial epithelial cells; actives raise or lower the signal. Put shortly: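 Human primary bronchial epithelial cells were exposed to chemical for 24 h, then PAI-1 was quantified by ELISA. Activity was fitted bidirectionally relative to the DMSO negative control baseline.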

Read-out in test [15]: urokinase plasminogen activator (uPA), PLAU (gene 5328)
Kind of test: BSK_BE3C_uPA: BioMAP Diversity Plus: BE3C Assay for urokinase plasminogen activator (uPA) Biomarker Activity (AID 2283038).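 On outcome: uPA protein level quantified by ELISA in cell cultures; uPA read one day after compound addition.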 The following applies: primary human bronchial epithelial cells; actives raise or lower the signal. Put shortly: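 Human primary bronchial epithelial cells were exposed to chemical for 24 h, then uPA levels were measured by ELISA. Responses were fitted bidirectionally against DMSO as negative control and baseline. Parallel SRB staining of total protein gauged overt cytotoxicity.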

Read-out in test [16]: Urokinase-type plasminogen activator receptor (uPAR), PLAUR (gene 5329)
The test is described as follows: BSK_BE3C_uPAR: BioMAP Diversity Plus: BE3C Assay for Urokinase-type plasminogen activator receptor (uPAR) Biomarker Activity (AID 2283039).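 Further: cells exposed to compound for one day before measurement.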 The conditions noted are these: primary human bronchial epithelial cells; actives raise or lower the signal. Put shortly: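 Primary human bronchial epithelial cells were dosed with chemical and harvested 24 h later; uPAR was quantified by ELISA. Activity was fitted bidirectionally against DMSO as negative control and baseline.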

Read-out in test [17]: Interleukin-6 (IL6), IL6 (gene 3569)
Kind of test: BSK_CASM3C_IL6: BioMAP Diversity Plus: CASM3C Assay for Interleukin-6 (IL6) Biomarker Activity for (AID 2283040). The following applies: primary human coronary artery smooth muscle cells; actives raise or lower the signal.

Read-out in test [18]: Tissue plasminogen activator (tPA), PLAT (gene 5327)
Kind of test: BSK_BE3C_tPA: BioMAP Diversity Plus: BE3C Assay for Tissue plasminogen activator (tPA) Biomarker Activity (AID 2283041).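 On outcome: tPA level quantified by ELISA one day after compound addition.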 The conditions noted are these: primary human bronchial epithelial cells; actives raise or lower the signal. Summed up:
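Human primary bronchial epithelial cells were dosed with chemical and tPA biomarker levels measured by ELISA 24 hours later. Activity was fitted bidirectionally against DMSO as negative control and baseline.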

In test [19] the target is human Vitamin D Receptor (VDR), VDR (gene 7421) (UniProt P11473). The test is described as follows: ATG_VDR_TRANS: Attagene TRANS-FACTORIAL HepG2 Assay for human Vitamin D Receptor (VDR) (AID 2283022; active means hit-call score of the fitted dose curve at least 0.9, where 1 is the maximum). Summed up: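 HepG2 cells were transiently transfected with multiple GAL4-UAS reporter units, so signal reflects exogenous chimeric receptor-Gal4 activity. After 24 h compound exposure, reporter mRNA was measured by RT-PCR, fluorescent labelling and capillary electrophoresis, fitted for gain of signal versus DMSO.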
Sequence of human Vitamin D Receptor (VDR), VDR (gene 7421) (P11473 whole entry, looked up, the tested form may be a part): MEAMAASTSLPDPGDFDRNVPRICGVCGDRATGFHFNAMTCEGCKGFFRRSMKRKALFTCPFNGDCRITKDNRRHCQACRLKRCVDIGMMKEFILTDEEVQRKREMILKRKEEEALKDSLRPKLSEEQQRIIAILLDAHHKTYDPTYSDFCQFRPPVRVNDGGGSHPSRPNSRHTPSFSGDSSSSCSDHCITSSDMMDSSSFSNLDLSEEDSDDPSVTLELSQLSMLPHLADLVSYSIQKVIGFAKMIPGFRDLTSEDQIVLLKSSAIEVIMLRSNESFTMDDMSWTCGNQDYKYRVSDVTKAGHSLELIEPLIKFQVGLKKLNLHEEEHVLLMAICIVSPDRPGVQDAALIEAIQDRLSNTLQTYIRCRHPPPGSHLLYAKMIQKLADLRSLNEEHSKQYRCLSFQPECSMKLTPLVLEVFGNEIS

For the compound `OCCN1CCOCC1`, the outcome in [1], in test [2], in test [3], in [4], in [5] and in test [6] was inactive. Also, the outcome in [7], in [8], in test [9], in [10], in test [11] and in test [12] was inactive. Also, the result in test [13], in test [14], in [15], in test [16], in [17] and in test [18] was inactive.

On to `CCOC(=O)C=Cc1ccccc1`, for which the result in test [1], in test [19], in test [2], in test [3], in test [4] and in test [5] was inactive. Moreover, the result in test [6], in [7], in test [8], in [9], in [10] and in test [11] was inactive. Besides, the outcome in [12], in test [13], in test [14], in test [15], in test [16] and in test [17] was inactive. In [18], the result was inactive.

Turning to `Nc1ccc(N)c([N+](=O)[O-])c1`, the result in test [1], in [2], in [3], in test [4], in [5] and in test [6] was inactive. For the same compound, the result in test [7], in [8], in [9], in [10], in [11] and in [12] was inactive. Besides, the outcome in test [13], in test [14], in test [15], in test [16], in test [17] and in test [18] was inactive.

For the compound `COC(=O)c1ccc(C(=O)OC)cc1`, the result in test [1], in test [19], in [2], in test [3], in test [4] and in [5] was inactive. Also, the result in test [6], in test [7], in test [8], in test [9], in test [10] and in test [11] was inactive. In addition, the outcome in test [12], in test [13], in test [14], in [15], in test [16] and in test [17] was inactive. In test [18], the result was inactive.

Take `CCCO[Si](OCCC)(OCCC)OCCC`: the result in test [1], in test [19], in test [2], in test [3], in test [5] and in test [6] was inactive. Moreover, the outcome in test [7], in test [8], in test [9], in [10], in test [11] and in test [12] was inactive. Besides, the outcome in test [13], in [14], in test [15], in test [16], in test [17] and in [18] was inactive.

Consider `CCCCCCCC1CCCC1=O` (stereo not given), for which the result in test [1], in test [6], in [7], in [8], in test [10] and in test [16] was inactive. For the same compound, the AC50 in test [2] is 32.9 µM (active); in [3], 32.8 µM (active); in test [4], 37.8 µM (active); in test [5], 32.8 µM (active); in [9] it was 30.7 µM (active); in [11], 30.7 µM (active). Moreover, the AC50 is 31.5 µM (active) in test [12]; 33.5 µM (active) in test [13]; 36.6 µM (active) in test [14]; 32.4 µM (active) in test [15]; 31 µM (active) in test [17]; 33.4 µM (active) in test [18].
